Records with an inconclusive call do not appear. Unmarked numbers belong to inactive results. Active and inactive are the calls of the source. The call rests on the fitted dose curve; in most records, active means well fitted curve in the direction sought with a large enough effect; inconclusive means small, poorly fitted or top-dose-only effect, or another doubt; inactive means no such curve, though single readings can be large; an effect the other way counts as inactive or inconclusive.
Tests used:
[1] = biological target: Tyrosyl-DNA phosphodiesterase 1 (Homo sapiens) (UniProt Q9NUW8); assay: Confirmation Assay for Inhibitors of Tyrosyl-DNA Phosphodiesterase (TDP1) (AID 489007); details: recombinant human TDP1 enzymatic activity, dose-response; further: potency means the concentration at half of the fitted maximal effect; nearly all actives have a fitted effect of over 40% in size
Chain of Tyrosyl-DNA phosphodiesterase 1 (Homo sapiens) (Q9NUW8 whole entry, looked up): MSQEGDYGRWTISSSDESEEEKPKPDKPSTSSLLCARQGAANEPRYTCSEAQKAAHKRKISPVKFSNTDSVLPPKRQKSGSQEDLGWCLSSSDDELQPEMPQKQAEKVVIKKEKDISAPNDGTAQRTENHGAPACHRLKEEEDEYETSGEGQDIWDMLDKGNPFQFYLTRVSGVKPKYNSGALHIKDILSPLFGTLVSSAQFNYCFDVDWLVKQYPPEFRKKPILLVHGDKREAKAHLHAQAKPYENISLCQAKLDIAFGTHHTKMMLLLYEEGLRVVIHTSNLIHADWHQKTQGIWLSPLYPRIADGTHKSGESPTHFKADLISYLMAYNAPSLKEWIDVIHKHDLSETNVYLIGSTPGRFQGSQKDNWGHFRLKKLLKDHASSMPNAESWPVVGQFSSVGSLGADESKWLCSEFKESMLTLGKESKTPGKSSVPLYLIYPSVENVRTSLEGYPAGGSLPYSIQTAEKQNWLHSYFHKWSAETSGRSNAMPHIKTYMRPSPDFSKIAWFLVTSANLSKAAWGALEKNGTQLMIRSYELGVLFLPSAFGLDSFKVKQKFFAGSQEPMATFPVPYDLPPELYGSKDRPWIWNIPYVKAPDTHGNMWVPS
Procedure, shortened: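 AlphaScreen read-out: streptavidin donor and anti-FITC acceptor beads (10 ug/ml) bind intact substrate, so Tdp1 removal of tyrosine-FITC lowers signal. Enzyme 1 nM, substrate 15 nM, 5 min reaction at room temperature after 15 min compound preincubation.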

[2] = biological target: Tumor susceptibility gene 101 protein (Homo sapiens) (UniProt Q99816); assay: qHTS Assay for Iinhibitors of HIV-1 Budding by Blocking the Interaction of PTAP/TSG101: Hit Validation (AID 651600); further: nearly all actives have a fitted effect of over 70% in size
Chain of Tumor susceptibility gene 101 protein (Homo sapiens) (Q99816 whole entry, looked up, the tested form may be a part): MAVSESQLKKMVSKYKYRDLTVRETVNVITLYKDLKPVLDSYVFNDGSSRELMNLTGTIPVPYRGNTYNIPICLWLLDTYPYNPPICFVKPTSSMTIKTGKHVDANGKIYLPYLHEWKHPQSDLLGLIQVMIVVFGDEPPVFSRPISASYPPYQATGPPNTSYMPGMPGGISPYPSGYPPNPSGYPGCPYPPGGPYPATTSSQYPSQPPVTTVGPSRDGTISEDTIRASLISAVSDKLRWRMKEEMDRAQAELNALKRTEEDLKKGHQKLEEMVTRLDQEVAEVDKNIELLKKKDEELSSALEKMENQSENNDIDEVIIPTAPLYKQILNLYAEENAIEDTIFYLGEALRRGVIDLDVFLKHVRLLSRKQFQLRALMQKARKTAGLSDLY
Procedure, shortened: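 Compounds are added to the Tsg101 binding domain (10 uM final) in pH 7.5 HEPES buffer. FITC-PTAP peptide follows at 50 nM final. After 20 min at r.t., polarized FITC emission is measured.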

Compound | Potency [1] | Potency [2]
CCOC(=O)c1sc2nc3c(SCCC(=O)O)cc(C(=O)c4cc(OC)ccc4O)cn3c(=O)c2c1C | 2.82 µM (active) | –
CC(=O)Nc1ccc2nc3c(=O)[nH]c(=O)[nH]c3nc2c1 | 4.47 µM (active) | inactive
O=C(CSc1nccc(=O)[nH]1)NCc1ccco1 | 31.6 µM (active) | –

— PubChem BioAssay (NCATS)
